{
  "source": "PubChem BioAssay AID651826",
  "about": "(Vanderbilt Specialized Chemistry Center, 2012)",
  "test": "radioligand displacement at GPCRs, transporters, channels – biochemical, Ricerca panel, radioligand binding, selectivity assay for E-cadherin project, profiling panel (AID 651826)",
  "details": "Ricerca radioligand binding/enzyme panel, % inhibition, at 10 µM, stronger effect = higher value",
  "note": "Active and inactive are the calls of the source.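 The calls were made as follows: active = inhibition above 50% of specific binding or functional response at a panel target; inactive = the rest.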",
  "data": [
    {"smiles": "O=C(NCCCNC(=O)c1ccc[nH]c1=O)c1cc(-c2ccccc2)on1", "values": [
      {"measurement": "inhibition", "result": "74% (active)"},
      {"measurement": "inhibition", "setting": "measured here: 5-HT1A binding", "result": -4, "unit": "%"},
      {"measurement": "inhibition", "setting": "measured here: GABAA muscimol site binding", "result": 20, "unit": "%"},
      {"measurement": "inhibition", "setting": "measured here: adenosine A1 binding", "result": 71, "unit": "%"},
      {"measurement": "inhibition", "setting": "measured here: cannabinoid CB1 binding", "result": -23, "unit": "%"},
      {"measurement": "inhibition", "setting": "measured here: dopamine D3 binding", "result": 18, "unit": "%"},
      {"measurement": "inhibition", "setting": "measured here: dopamine transporter binding", "result": 31, "unit": "%"},
      {"measurement": "inhibition", "setting": "measured here: hERG channel binding", "result": 13, "unit": "%"},
      {"measurement": "inhibition", "setting": "measured here: mu opioid binding", "result": -5, "unit": "%"},
      {"measurement": "inhibition", "setting": "measured here: muscarinic M1 binding", "result": 9, "unit": "%"},
      {"measurement": "inhibition", "setting": "measured here: norepinephrine transporter binding", "result": 13, "unit": "%"},
      {"measurement": "inhibition", "setting": "measured here: serotonin transporter binding", "result": 10, "unit": "%"},
      {"measurement": "inhibition", "setting": "measured here: sigma1 receptor binding", "result": 47, "unit": "%"}
    ]}
  ]
}
